Bioassay records: PubChem BioAssay, National Center for Advancing Translational Sciences (NCATS)
Only some compounds are listed: those with a hit (about 8.1% of all), similar ones and a draw of the others.
KB-V1 cytotox = qHTS assay for MDR1-selective chemotherapeutics: Primary screen using the drug-selected MDR subline cells KB-V1; 400,000 tested, 3.4% active; KB-V1 MDR cells viability, CellTiter-Glo, 72 h; Potency, µM (highest dose often 46.1 µM), actives largely listed as cytotoxic; also: % is scaled to controls: 0 for no effect and ±100 for the full control effect; nearly all actives have a fitted effect of over 60% in size
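Readout: CellTiter-Glo luminescence, 10 min after addition. Cells: KB-V1 MDR subline, 72 h at 37 degrees C with compound. Analysis: corrected, normalized data fitted to concentration-effect curves.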
KB-3-1 cytotox = qHTS assay for MDR1-selective chemotherapeutics: Primary screen using the parental adenocarcinoma cell KB-3-1. KB-3-1 viability, CellTiter-Glo ATP luminescence, 72 h. Potency, µM (top dose mostly 46.1 µM), most hits filed as cytotoxic. 400,000 tested, 1.4% active; also: % is scaled to controls: 0 for no effect and ±100 for the full control effect; nearly all actives have a fitted effect of over 60% in size
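72 h, 37 °C compound treatment of KB-3-1 parental cells; CellTiter-Glo added, 10 min, luminescence read. Data corrected against DMSO-only plates and normalized before curve fitting.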
SW480 rereplic = A quantitative high throughput screen for small molecules that induce DNA re-replication in SW480 colon adenocarcinoma cells | 340,000 tested, 1.8% active | Potency, µM (titrated, usually from 46.1 µM), without a hit: top-dose re-replication activation, actives largely listed as activators | SW480 DNA re-replication, Hoechst DNA content imaging, 48 h; also: % of control where 0% means no effect; nearly all actives have a fitted effect of over 55% in size
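Readout is total intensity of Hoechst-stained nuclei, excited at 405 nm and collected at 500-530 nm. Compound treatment lasted 48 hr at 37 C in 5% CO2 before staining.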
MCF10A rereplic = A quantitative high throughput screen for small molecules that induce DNA re-replication in MCF 10a normal breast cells. 350,000 tested, 2.9% active. MCF 10A DNA re-replication, Hoechst nuclear intensity, 48 h. Potency, µM (top dose mostly 46.1 µM), for inactives: top-dose activity, positive = re-replication, usual class: activators; also: % of control where 0% means no effect; nearly all actives have a fitted effect of over 50% in size
ELG1 repair inh = qHTS screen for small molecules that inhibit ELG1-dependent DNA repair in human embryonic kidney (HEK293T) cells expressing luciferase-tagged ELG1 | HEK293T ELG1-luciferase reporter, luminescence, 16 h; DNA damage induced by 5-fluorouridine | Potency, µM (top dose mostly 46.1 µM), for inactives: at the highest dose activity change, negative = inhibition, hits mostly inhibitors | 330,000 tested, 2.3% active; also: % is scaled to controls: 0 for no effect and ±100 for the full control effect; nearly all actives have a fitted effect of over 55% in size
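Luminescence from the luciferase reporter, measured 30 min after ONE-Glo reagent at room temperature, was the read-out. Beforehand, 2,000 cells per well were exposed for 16 hr at 37 °C to 5-fluorouridine together with compound or vehicle.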
* hit, by the source's call; i = inactive; u = inconclusive; x = no result given. Calls follow the shape of the dose curve; as a rule, active = well fitted curve in the direction sought with a large enough effect; inconclusive = small, poorly fitted or top-dose-only effect, or another doubt; inactive = no such curve, though single readings can be large; an effect the other way counts as inactive or inconclusive. Potency is read from the fitted curve at half-maximal effect.

SMILES	KB-V1 cytotox	KB-3-1 cytotox	SW480 rereplic	MCF10A rereplic	ELG1 repair inh
COc1ccc(NC(=O)c2ccco2)cc1S(=O)(=O)N1CCCCC1	u	i	-3%	-2%	0%
O=C(OCC(=O)N1CCN(C(=O)c2ccco2)CC1)c1cc(-c2ccco2)nc2ccccc12	u	i	-6%	5%	u
COC(=O)C[C@@H]1C[C@@H]2c3cc(NS(=O)(=O)c4ccc(F)cc4)ccc3O[C@@H]2[C@H](CO)O1	i	i	x	x	x
COc1cccc(/C=C/C(=O)Nc2ccc(OC)nc2)c1	18µM*	u	-7%	-8%	18%
COCCOC(=O)C1=C(C)NC(C)=C(C(=O)OC(C)C)C1c1cccc([N+](=O)[O-])c1 (configuration not stated)	i	i	9%	u	12µM*
O=[N+]([O-])CC(c1ccc(F)cc1)c1c[nH]c2ccccc12 (configuration not stated)	i	u	u	13µM*	u
COc1ccc(C(CNC(=O)CCNS(=O)(=O)c2ccccc2)N2CCOCC2)cc1 (configuration not stated)	i	i	x	x	x
COc1cc(/C=N/NC(=O)Cc2csc(N3CCOCC3)n2)cc(OC)c1O	i	i	-23%	0%	-4%
Cc1cc(-n2c(SCC(=O)NCCC3=CCCCC3)nc3n[nH]c(C)c3c2=N)ccc1Cl	i	i	26%	21µM*	-1%
COC(=O)c1c(-c2ccccc2)[nH]c(-c2nccc3ccccc23)c1C(=O)OC	i	i	x	x	x
COc1cc2c(cc1OC)-c1nc3ccccc3c(=O)n1C(C)(C)C2	9.2µM*	i	-2%	-6%	u
COc1ccc(CNCCC(c2ccc(OC(C)C)cc2)c2ccccc2OC)cc1OC (configuration not stated)	u	u	u	23%	u
Cc1ccccc1-n1c(-c2ccc(Cl)cc2)cnc1SCC(=O)NC1CCS(=O)(=O)C1 (configuration not stated)	18µM*	i	-2%	10%	13%
CC(C)CN(CC(C)C)C1=N/C(=C\c2ccco2)C(=O)N1c1ccccc1	i	i	u	15µM*	u
COc1ccc(Cc2nc3ccc(C(=O)NC(C)c4cn(C)nc4C)cc3o2)cc1 (configuration not stated)	i	i	-4%	15%	u
COc1ccc(-n2c(C)cc(-c3cn4cccc(C)c4n3)c2C)cc1	i	i	-181%	u	u
COc1ccc(-c2nnc(NC(=O)c3ccc(S(=O)(=O)N4CCCc5ccccc54)cc3)o2)cc1	u	u	u	-8%	u
COc1ccc(Cn2nnnc2CN2CCc3ccccc3C2)cc1	i	i	1%	13%	-2%
CCCCC(=O)O[C@]1(C(=O)CO)CCC2C3CCC4=CC(=O)CCC4(C)C3C(O)CC21C (some centres not stated)	x	x	6%	4%	x
Cc1cc(C)c2oc(C(=O)Nc3ccc(S(=O)(=O)Nc4ncccn4)cc3)cc(=O)c2c1	u	i	x	x	x
O=C(NCCN1CCOCC1)c1cc(Cl)ccc1Cl	i	i	-11%	-2%	9%
N=c1c(C(=O)NCC2CCCO2)cc2c(=O)n3ccccc3nc2n1Cc1ccccc1 (configuration not stated)	i	i	2.6µM*	3.7µM*	-15%
COc1ccc(-c2nnc(SCC(=O)Nc3sc4c(c3C#N)CCCC4)n2-c2ccccc2)cc1	i	i	-7%	u	-10%
COc1ccc(S(=O)(=O)NCc2ccc(C(=O)N3CCc4ccccc4C3)cc2)cc1	5.8µM*	u	-4%	2%	u
CC(=O)c1c(C)[nH]c(C(=O)CSc2ccc(F)cc2)c1C	u	u	u	2%	u
SMILES	KB-V1 cytotox	KB-3-1 cytotox	SW480 rereplic	MCF10A rereplic	ELG1 repair inh
CC(=O)Nc1ccc(SC[C@H](Cc2ccccc2)N2CC[C@@H](N)CCC2=O)cc1	i	i	x	x	x
CCc1ccc(-n2c(=O)c3c4c(sc3n(CC(=O)NCCCOC)c2=O)CCC4)cc1	i	i	x	x	x
O=C(N/N=C/c1cc(Cl)ccc1O)c1ccncc1	u	u	0.65µM*	u	15µM*
NC(=O)c1ccc(N2CCN(c3ccccc3O)CC2)c([N+](=O)[O-])c1	u	i	-5%	0%	16µM*
COc1cccc(COc2ccc3c(C)cc(=O)oc3c2)c1	u	i	0%	15%	u
COc1ccc2c(c1)[nH]c1c(N3CCN(Cc4ccc5c(c4)OCO5)CC3)ncnc12	2.6µM*	u	10%	u	21µM*
CCOc1ccc(NC(=O)CN(C)C(=O)C2CCCC2)cc1OCC	i	i	-43%	0.65µM*	1%
CC(C)Oc1ccc(CNC(=O)c2ccc(NC(=O)c3nsc4ccccc34)cc2)cc1	i	i	x	x	x
Cc1cc(C)n(-c2ccc(C(=O)Nc3cccc([N+](=O)[O-])c3)cc2)n1	u	i	-2%	2%	u
COc1ccc(NC(=O)Nc2ccc(OC)c(OC)c2)c([N+](=O)[O-])c1	i	i	-1%	u	u
CCCCOC(=O)Nc1nc(C)c(C(=O)OCC)s1	12µM*	i	-7%	-8%	u
Cc1cc(S(=O)(=O)N2CCN(c3ccccc3F)CC2)ccc1-n1cnnn1	21µM*	u	1%	8%	-11%
Cc1cc(S(=O)(=O)c2ccc(Cl)cc2)nc(S(=O)(=O)c2ccc(Cl)cc2)c1C#N	u	9.2µM*	x	x	x
CCn1cc(CN2CCC(C(=O)Nc3cccc(-c4cccc(F)c4)c3)CC2)cn1	x	x	2%	0%	5%
CN(CC(=O)Nc1cccc(F)c1)C(=O)CCSc1ccc(F)cc1	u	8.2µM*	17%	u	-22%
COc1ccc(NS(=O)(=O)c2ccc(N3CCOCC3)c(NC(=O)c3ccccc3Cl)c2)cc1	10µM*	16µM*	u	u	-9%
